In the supplement of paper PMC11732987, “Enantioselective OTUD7B fragment discovery through chemoproteomics screening and high-throughput optimisation” (Communications Chemistry, 2025):

Assays:
Assay in all cases: log2 ratio of Biotin-Ahx-Ub-VS probe labelling (fragment/DMSO); higher = less target engagement (more negative = stronger competition), active = hit call of the paper (q ≤ 0.05, log2 ratio ≤ -1)
Conditions in all cases: compound concentration: 200 uM; treatment time: 3 h
[1] = molecular target: USP9X (UniProt Q93008)
In short: (§1)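 Using Biotin-Ahx-Ub-VS at 0.5 µM final for 1 h, DUBs were labelled in HEK293T lysate (495 µg per sample) that had first been treated in triplicate with fragment at 200 µM or vehicle for 3 h. NeutrAvidin enrichment, LysC and trypsin digestion and diaPASEF LC-MS/MS followed. Spectronaut label-free quantities were global-median-normalised. Values are average log2 fragment/vehicle ratios by unpaired t-test, using proteins with ≥2 unique peptides.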

[2] = molecular target: UniProt O00487
In short: as §1

[3] = molecular target: UniProt O00507
In short: as §1

[4] = molecular target: UniProt P51784
In short: as §1

[5] = molecular target: T1, UniProt Q5T2D3
T1 sequence (whole entry): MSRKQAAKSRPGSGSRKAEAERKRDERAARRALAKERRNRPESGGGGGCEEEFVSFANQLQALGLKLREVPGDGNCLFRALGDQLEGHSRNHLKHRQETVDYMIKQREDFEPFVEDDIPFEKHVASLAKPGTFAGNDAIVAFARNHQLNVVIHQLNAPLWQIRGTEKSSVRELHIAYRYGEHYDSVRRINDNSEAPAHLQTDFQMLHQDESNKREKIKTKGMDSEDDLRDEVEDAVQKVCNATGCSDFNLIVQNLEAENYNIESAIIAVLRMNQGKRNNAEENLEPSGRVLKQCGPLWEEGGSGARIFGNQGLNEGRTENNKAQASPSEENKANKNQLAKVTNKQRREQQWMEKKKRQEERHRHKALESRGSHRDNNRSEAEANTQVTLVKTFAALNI
In short: as §1

[6] = molecular target: T2, UniProt Q8TE49
T2 sequence (whole entry): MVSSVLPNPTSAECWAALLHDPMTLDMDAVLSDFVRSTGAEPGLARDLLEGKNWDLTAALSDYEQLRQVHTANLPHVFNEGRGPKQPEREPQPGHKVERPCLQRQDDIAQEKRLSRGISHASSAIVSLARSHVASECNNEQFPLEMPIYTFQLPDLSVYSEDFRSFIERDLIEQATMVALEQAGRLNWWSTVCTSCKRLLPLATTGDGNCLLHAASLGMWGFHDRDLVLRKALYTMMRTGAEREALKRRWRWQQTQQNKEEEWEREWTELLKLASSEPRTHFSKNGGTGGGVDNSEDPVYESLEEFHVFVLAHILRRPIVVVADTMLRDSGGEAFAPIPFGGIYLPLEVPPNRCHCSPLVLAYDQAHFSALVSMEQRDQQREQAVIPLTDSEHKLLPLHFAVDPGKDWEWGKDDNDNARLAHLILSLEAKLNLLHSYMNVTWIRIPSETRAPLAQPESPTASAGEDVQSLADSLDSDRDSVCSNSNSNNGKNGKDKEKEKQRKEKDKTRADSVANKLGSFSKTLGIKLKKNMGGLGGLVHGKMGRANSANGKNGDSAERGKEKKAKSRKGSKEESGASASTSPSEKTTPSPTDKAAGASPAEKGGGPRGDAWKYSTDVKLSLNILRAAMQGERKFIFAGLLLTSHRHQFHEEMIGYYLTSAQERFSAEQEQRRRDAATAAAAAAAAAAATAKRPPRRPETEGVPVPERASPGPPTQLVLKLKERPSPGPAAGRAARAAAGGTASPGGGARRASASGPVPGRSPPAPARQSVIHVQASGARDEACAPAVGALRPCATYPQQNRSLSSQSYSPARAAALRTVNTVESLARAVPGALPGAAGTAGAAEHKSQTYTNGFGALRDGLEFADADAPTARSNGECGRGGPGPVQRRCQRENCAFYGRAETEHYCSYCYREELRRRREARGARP
In short: as §1

[7] = molecular target: T3, UniProt Q9P2H5
T3 sequence (whole entry): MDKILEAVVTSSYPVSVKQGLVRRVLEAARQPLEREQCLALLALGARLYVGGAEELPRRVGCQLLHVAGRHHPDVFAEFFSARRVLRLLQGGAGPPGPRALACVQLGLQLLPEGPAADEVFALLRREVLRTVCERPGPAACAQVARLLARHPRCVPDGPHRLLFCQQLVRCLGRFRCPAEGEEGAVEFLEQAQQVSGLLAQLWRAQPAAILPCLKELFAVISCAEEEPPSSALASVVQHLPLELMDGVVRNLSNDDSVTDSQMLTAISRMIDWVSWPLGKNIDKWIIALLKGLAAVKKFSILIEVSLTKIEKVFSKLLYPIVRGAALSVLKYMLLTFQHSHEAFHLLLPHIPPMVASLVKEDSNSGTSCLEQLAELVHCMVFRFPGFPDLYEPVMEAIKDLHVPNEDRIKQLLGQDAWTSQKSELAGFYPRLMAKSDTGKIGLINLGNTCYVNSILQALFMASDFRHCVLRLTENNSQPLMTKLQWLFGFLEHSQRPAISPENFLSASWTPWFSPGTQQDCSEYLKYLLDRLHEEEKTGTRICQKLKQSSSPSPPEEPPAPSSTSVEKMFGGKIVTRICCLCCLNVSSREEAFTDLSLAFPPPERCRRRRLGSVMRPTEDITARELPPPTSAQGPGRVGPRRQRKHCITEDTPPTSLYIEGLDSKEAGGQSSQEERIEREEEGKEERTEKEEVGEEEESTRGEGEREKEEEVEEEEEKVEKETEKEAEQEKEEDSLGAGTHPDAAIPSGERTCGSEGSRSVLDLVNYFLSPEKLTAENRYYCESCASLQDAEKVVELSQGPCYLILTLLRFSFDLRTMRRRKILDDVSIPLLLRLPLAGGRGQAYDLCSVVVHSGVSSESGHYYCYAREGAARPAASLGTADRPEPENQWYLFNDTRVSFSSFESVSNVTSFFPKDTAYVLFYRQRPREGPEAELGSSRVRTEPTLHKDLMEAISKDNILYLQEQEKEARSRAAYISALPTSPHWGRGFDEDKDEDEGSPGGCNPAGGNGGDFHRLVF
In short: as §1

[8] = molecular target: T4, UniProt Q9UGI0
T4 sequence (whole entry): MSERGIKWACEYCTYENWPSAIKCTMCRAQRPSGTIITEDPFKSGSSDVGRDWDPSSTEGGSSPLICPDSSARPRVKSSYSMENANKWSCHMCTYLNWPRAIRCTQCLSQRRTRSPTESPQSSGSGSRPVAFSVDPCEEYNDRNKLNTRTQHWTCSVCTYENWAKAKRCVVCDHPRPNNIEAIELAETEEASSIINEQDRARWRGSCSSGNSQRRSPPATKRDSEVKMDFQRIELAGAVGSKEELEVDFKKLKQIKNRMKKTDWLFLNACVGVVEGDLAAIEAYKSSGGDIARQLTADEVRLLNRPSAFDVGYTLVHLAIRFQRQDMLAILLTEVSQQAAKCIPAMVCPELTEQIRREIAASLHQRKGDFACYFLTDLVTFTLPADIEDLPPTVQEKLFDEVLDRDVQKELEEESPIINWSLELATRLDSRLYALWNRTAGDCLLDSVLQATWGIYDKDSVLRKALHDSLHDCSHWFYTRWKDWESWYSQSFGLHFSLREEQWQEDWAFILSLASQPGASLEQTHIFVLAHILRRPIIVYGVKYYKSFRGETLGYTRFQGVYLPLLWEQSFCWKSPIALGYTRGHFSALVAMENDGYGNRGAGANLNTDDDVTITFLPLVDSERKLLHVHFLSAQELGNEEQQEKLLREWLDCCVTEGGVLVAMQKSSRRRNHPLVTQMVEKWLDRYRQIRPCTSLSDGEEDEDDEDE
In short: as §1

[9] = molecular target: T5, YOD1 (UniProt Q5VVQ6)
T5 sequence (whole entry): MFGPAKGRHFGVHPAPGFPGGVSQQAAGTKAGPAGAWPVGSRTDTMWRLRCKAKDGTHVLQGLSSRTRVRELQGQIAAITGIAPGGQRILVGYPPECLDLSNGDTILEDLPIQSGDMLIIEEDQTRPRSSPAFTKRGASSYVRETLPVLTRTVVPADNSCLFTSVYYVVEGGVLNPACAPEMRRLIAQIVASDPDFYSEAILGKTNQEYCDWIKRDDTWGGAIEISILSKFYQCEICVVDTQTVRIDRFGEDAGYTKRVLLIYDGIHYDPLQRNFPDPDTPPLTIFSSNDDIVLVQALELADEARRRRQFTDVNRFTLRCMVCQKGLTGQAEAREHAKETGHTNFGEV
In short: as §1

Measured: log2 ratio of Biotin-Ahx-Ub-VS probe labelling

USP9X, sequence (Q93008 whole entry, the tested form may be a part): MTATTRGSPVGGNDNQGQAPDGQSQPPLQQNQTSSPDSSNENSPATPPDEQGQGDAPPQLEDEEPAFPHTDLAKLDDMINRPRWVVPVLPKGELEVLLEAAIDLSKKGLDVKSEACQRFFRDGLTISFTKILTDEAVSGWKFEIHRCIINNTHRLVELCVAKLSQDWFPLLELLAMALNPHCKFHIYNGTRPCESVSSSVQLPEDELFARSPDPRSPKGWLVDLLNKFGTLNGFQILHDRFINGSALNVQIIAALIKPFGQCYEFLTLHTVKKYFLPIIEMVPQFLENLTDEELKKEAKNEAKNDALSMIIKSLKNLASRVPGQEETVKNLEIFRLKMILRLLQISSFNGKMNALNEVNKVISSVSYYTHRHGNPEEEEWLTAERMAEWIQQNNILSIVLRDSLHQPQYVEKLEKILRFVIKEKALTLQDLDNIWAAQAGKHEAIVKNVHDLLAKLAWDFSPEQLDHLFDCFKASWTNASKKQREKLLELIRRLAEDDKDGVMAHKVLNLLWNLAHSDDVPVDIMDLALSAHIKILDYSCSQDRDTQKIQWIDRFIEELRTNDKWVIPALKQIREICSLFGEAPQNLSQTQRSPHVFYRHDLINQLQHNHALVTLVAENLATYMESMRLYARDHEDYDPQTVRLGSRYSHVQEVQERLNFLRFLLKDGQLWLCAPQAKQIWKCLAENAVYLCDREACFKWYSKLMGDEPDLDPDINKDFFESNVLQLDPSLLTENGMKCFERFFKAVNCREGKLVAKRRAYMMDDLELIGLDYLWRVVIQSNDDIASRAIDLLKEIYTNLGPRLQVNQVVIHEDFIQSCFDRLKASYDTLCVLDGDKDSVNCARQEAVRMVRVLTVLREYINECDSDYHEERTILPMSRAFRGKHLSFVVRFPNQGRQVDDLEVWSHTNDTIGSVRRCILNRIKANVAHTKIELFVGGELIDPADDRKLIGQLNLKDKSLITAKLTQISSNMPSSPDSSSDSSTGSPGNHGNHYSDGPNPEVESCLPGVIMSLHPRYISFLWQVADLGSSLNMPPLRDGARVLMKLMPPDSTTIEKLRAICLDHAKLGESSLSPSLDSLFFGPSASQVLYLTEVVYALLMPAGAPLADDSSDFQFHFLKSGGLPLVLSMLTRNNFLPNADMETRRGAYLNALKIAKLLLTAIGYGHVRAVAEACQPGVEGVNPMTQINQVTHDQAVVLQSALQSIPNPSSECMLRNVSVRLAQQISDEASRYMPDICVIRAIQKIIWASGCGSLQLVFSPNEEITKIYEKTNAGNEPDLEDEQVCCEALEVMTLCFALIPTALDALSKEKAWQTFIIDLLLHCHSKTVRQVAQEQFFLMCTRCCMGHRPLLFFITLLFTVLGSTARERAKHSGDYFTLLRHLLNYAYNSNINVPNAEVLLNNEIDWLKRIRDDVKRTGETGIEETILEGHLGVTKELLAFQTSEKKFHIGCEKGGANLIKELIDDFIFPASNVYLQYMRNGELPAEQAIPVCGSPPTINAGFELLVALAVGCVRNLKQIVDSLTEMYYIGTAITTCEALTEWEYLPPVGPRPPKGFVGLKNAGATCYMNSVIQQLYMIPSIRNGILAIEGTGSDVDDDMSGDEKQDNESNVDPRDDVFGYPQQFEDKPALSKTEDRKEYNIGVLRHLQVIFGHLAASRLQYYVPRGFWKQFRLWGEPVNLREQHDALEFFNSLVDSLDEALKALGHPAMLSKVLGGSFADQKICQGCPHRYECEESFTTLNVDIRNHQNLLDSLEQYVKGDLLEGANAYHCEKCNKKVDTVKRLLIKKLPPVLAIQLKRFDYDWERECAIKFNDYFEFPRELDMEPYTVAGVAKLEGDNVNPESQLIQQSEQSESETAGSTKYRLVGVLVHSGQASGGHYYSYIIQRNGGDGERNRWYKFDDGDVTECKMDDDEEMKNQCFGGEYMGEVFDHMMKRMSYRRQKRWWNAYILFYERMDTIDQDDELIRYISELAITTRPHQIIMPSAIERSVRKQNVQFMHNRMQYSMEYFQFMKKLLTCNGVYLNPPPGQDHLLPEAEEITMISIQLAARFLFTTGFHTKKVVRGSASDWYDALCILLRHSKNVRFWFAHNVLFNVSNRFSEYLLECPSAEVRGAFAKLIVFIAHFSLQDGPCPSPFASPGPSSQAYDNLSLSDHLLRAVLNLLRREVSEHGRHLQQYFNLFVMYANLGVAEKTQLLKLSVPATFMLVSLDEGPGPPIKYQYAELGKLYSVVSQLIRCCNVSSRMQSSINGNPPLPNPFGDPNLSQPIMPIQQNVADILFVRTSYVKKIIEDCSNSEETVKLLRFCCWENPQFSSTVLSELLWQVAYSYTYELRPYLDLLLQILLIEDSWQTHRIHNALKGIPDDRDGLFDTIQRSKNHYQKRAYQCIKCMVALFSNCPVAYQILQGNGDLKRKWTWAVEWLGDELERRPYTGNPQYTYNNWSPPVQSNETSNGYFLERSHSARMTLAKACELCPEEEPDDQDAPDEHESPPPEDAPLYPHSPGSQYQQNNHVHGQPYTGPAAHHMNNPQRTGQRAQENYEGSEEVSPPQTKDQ
UniProt O00487, sequence (O00487 whole entry): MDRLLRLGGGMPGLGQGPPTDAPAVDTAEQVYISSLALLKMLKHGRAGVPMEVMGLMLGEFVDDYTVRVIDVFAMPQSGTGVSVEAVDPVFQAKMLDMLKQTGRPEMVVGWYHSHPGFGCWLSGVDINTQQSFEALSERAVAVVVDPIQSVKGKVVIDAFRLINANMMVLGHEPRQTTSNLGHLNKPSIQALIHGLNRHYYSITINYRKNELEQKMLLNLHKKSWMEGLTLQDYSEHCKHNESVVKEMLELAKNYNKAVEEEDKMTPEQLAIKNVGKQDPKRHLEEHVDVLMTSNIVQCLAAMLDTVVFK
UniProt P51784, sequence (P51784 whole entry): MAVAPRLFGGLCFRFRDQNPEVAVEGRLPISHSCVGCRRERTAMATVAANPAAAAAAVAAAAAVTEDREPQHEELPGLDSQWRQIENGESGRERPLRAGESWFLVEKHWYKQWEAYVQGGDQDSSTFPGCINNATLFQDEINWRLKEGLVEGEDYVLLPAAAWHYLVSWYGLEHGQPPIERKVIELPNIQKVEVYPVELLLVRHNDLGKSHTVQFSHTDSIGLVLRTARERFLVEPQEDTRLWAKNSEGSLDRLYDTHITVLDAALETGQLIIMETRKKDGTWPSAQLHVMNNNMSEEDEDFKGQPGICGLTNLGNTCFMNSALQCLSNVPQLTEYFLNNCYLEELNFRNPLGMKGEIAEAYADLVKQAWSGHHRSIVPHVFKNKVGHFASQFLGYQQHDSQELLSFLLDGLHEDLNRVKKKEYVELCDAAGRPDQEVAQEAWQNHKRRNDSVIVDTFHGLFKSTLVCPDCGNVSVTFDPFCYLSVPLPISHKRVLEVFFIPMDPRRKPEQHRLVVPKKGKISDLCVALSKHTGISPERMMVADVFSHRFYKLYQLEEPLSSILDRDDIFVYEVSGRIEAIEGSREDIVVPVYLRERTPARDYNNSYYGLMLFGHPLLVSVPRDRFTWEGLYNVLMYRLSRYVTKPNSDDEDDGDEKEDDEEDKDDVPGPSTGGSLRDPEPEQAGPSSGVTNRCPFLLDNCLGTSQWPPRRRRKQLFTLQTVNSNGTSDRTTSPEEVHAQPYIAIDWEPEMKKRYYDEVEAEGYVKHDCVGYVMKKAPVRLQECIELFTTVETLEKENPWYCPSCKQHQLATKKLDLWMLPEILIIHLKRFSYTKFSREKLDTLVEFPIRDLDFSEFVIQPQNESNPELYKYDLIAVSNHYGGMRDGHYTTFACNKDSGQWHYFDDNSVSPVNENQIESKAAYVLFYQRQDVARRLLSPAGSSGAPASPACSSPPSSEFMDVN

O=C(CCl)NCCC1=CCCCC1
inactive: [1] -0.0639 | [2] -0.0958 | [3] 0.347 | [4] 0.0951 | [5] -0.215 | [6] -0.191 | [7] -0.0991 | [8] -0.159 | [9] 0.16
